Only some compounds are listed: those with a hit (about 2.7% of all), similar ones and a draw of the others.
IDE cell activ: human IDE activators in live cells, primary screen, fluorescence polarization, HEK cells, FAbeta-B substrate; FAbeta-B cleavage; 0% vehicle, 100% cell-free pure enzyme wells; 340,000 tested, 0.073% active; activation, % at 5.96 µM; AID 493087, 2011; Insulin-degrading enzyme (Homo sapiens), P14735;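 active = activation above the mean of all tested compounds plus 3 SD, set per screening campaign, cut at about 17% in these data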
ANO1 block: TMEM16A chloride channel inhibitors, primary screen, cell-based, HTS. Anoctamin-1 (Mus musculus), Q8BHY3. HEK293 TMEM16A/YFP iodide influx fluorescence, ionomycin. normalized B-score (activity score, 25-100; higher = stronger inhibition) at 10 µM. 310,000 tested, 1.2% active;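 active = ratio plate-corrected score three or more library SD toward inhibition, starting fluorescence score within five deviations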;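 note: score derived from kinetic fluorescence span divided by baseline fluorescence per well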
IDE cell inh: human IDE inhibitors in live cells, primary screen, fluorescence polarization, HEK cells, FAbetaB substrate; Insulin-degrading enzyme (Homo sapiens), P14735; FAbetaB cleavage; inhibition, % at 5.59 µM; 320,000 tested, 0.41% active;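 active = percent inhibition above the average of all tested compounds plus 3 SD, set per screening campaign, cut at about 16% in these data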;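 note: IDE supplied by intact live HEK cells; FP after avidin binding of uncleaved biotin substrate so inhibition keeps polarization high; 0% = DMSO wells and 100% = 60 µM reference IDE inhibitor Ii1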
CHT block: inhibitors of human choline transporter CHT; AID 488975, 2010; High affinity choline transporter 1 (Homo sapiens), Q9GZV3; CHT-expressing cells, membrane potential dye, choline response; hits give low values; B-score at 10 µM; 310,000 tested, 0.86% active;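 active = B-score over 3 SD under the library average, and starting fluorescence ratio not unusually high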;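 note: choline stimulus applied at its EC90 after an EC20 pre-addition; B-score computed on integrated fluorescence ratio after choline addition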
TMEM16A act: TMEM16A chloride channel activators or potentiators, primary screen, cell-based, HTS; Anoctamin-1 (Mus musculus), Q8BHY3; HEK293 TMEM16A/YFP-H148Q/I152L, iodide quench fluorescence; hits give low values; B-score at 10 µM; 340,000 tested, 0.3% active; AID 623877, 2012;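 active = fluorescence-ratio B-score plate-corrected deviation score at least 3 library SD below zero, with starting fluorescence score within 5 deviations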;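 note: channel opened by trigger with iodide after compound preincubation; score built on the fluorescence ratio of max minus min over baseline; more negative score means more quench and so TMEM16A activation or potentiation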
CHT allo act: CHT positive allosteric modulators, primary screen, cell-based, membrane potential dye, choline EC20. High affinity choline transporter 1 (Homo sapiens), Q9GZV3. CHT-expressing cells; hits give high values; LV-AA mutant CHT in HEK293 cells. AID 488977, 2010. 310,000 tested, 0.49% active. B-score at 10 µM;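 active = initial fluorescence not abnormally high and integrated response B-score, plate-corrected, over 3 SD above library mean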
CHT block conf: CHT inhibitors, confirmation, cell-based, membrane potential dye, duplicate. shares compounds with CHT block. CHT-expressing cells, choline membrane potential dye; LV-to-AA substituted CHT, HEK293 cells. CHT activity remaining % of control (hits give low values), % at 10 µM. 2,400 tested, 70% active;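 active = choline transporter activity left, mean of duplicates at 10 µM, below buffer-only control mean minus 3 SD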;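 note: depolarization triggered by choline at its EC90 following an EC20 pre-addition; 0% = hemicholinium-3 full block and 100% = buffer-only control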
HEK293 CHT ctr: membrane potential effects in parental HEK293, counter-screen for CHT inhibitor project, cell-based, membrane potential dye. shares compounds with CHT block. choline response; active = decrease or increase beyond buffer ±3SD. membrane potential ratio readout (active if shifted either direction beyond buffer ±3SD; no single direction) at 10 µM. 2,400 tested, 4% active. AID 493222, 2011;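 note: parental cells lack the transporter so any hit is non-specific; ratio is peak minus trough fluorescence over baseline after EC90 choline challenge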
An asterisk follows results filed as active; i = inactive; . = not tested or not shown.

SMILES	IDE cell activ	ANO1 block	IDE cell inh	CHT block	TMEM16A act	CHT allo act	CHT block conf	HEK293 CHT ctr
COc1ccc2c(Cl)c(C(=O)NN)sc2c1	-3.2	i	3.8	i	i	i	.	.
Cc1ccc(C)c(S(=O)(=O)N2CCN(C(=O)CCC(=O)NCc3ccc(Cl)cc3Cl)CC2)c1	6.8	.	.	.	i	.	.	.
O=C(CN1CCOCC1)N1CCN(S(=O)(=O)c2ccccc2)C1c1ccccc1 (centres undefined)	5.2	i	2.3	-6.9*	i	i	i	-9.76*
O=C(NNc1nc(-c2ccccc2)cs1)c1ccccc1	-7.5	i	-3.9	-7.79*	i	i	61.8%*	i
COc1ccn(C2CCCCO2)c(=O)n1 (centres undefined)	1.3	.	.	.	i	.	.	.
COc1cc(C=O)ccc1OCCOCCOc1ccccc1Cl	-1.1	i	-0.5	-5.56*	i	i	63.4%*	i
N#C/C(=C\c1ccc(O)cc1)C(=O)NCc1ccccc1	-0.5	i	-1.1	i	i	i	.	.
CC1Cc2nc(SCC(=O)N3CCCc4ccccc43)n(C)c(=O)c2S1 (centres undefined)	-2.7	i	1.9	-7.59*	i	i	23.6%*	i
Oc1c(Br)cc(Br)c(/C=N/n2c(-c3ccccc3)n[nH]c2=S)c1Br	-0.3	100*	2.8	-6.83*	i	i	48.3%*	i
CCCc1cc(NCC2CCCO2)n2c(nc3ccccc32)c1C#N (centres undefined)	2.1	i	4.5	-6.93*	i	i	43.2%*	i
O=C(COC(=O)C1CC1)NCc1ccc(Cl)cc1Cl	6.0	.	8.3	.	i	.	.	.
Cn1c(=NCC(O)COc2ccccc2)sc2ccccc21 (centres undefined)	1.9	i	2.2	-18.8*	i	i	8.9%*	i
Cc1ccc(S(=O)(=O)Oc2ccccc2/C=C2\SC(=O)NC2=O)cc1	1.6	i	-2.9	-5.64*	i	i	48.6%*	i
COc1ccc(Cl)cc1-c1nc(SCC(=O)NCC2CCCO2)n[nH]1 (centres undefined)	3.5	.	-2.3	.	i	.	.	.
Nn1c(-c2ccccc2)nc2cc(Cl)ccc2c1=O	-3.0	i	1.1	-7.24*	i	i	i	i
COc1cccc(/C=N/NC(=O)C(=O)NCc2cccnc2)c1OC	0.7	i	-4.7	-5.94*	i	i	i	i
CCc1c(C)nc2ncnn2c1N1CCN(S(=O)(=O)c2ccc(OC)cc2)CC1	12.4	i	-1.3	-6.27*	i	i	50.4%*	i
CCCCc1nnc(SC(C)C(=O)Nc2nccs2)n1C (centres undefined)	3.6	i	2.1	i	i	i	.	.
CCN1C/C(=C\c2cc(OC)c(OC)c(OC)c2)C2=NN(c3ccccc3)C(c3cc(OC)c(OC)c(OC)c3)C2C1 (centres undefined)	3.3	.	.	.	i	.	.	.
CC(C)C(OC(=O)c1nsc(Cl)c1Cl)C(=O)NCc1ccccc1 (centres undefined)	-10.0	i	8.1	i	i	i	.	.
Cn1c(NC(=O)CCC2CCCCC2)cc(=O)n(C)c1=O	2.9	i	-1.8	-6.42*	i	i	i	i
NC(N)=Nc1nc(CCN2C(=O)c3ccccc3C2=O)cs1	6.7	i	-0.4	-6.28*	i	i	30.3%*	i
Fc1ccc(NC(=S)Nc2ccc(F)c(Cl)c2)cc1Cl	-0.5	100*	8.0	-6.09*	-10.3*	i	36.5%*	i
CCOCCCN(C)C1CCN(C(=O)c2oc3ccccc3c2NC(=O)c2ccc(F)cc2)CC1	6.2	i	6.3	-9.02*	i	i	20.6%*	i
O=C(CC(=O)c1c(F)cccc1Cl)c1ccccc1O	2.4	i	1.5	-5.57*	i	i	45.9%*	i
SMILES	IDE cell activ	ANO1 block	IDE cell inh	CHT block	TMEM16A act	CHT allo act	CHT block conf	HEK293 CHT ctr
CCOC(=O)c1c(CSc2ccccc2)n(C)c2cc(Br)c(O)c(CN(C)C)c12	11.7	i	1.6	i	i	i	.	.
O=Cc1ccccc1-n1cccn1	2.5	i	2.2	i	i	i	.	.
O=C1c2ccccc2C(=O)N1CCCCSc1nnc2c(Cl)cc(Cl)cn12	4.1	i	1.2	-5.39*	i	i	i	i
COc1ccc(S(=O)(=O)NCCCN2CCCC2=O)cc1OC	-0.7	i	-5.1	i	i	i	.	.
Nc1nnc(SCC(=O)Nc2nnc(-c3ccccc3)o2)s1	5.2	.	1.7	.	i	.	.	.
O=C(COc1ccc(F)cc1)Nc1c(C(=O)N2CCC(N3CCCCC3)CC2)oc2ccccc12	-0.5	i	0.7	-11.9*	i	i	28.8%*	i
CN(Cc1ccccc1)c1ncnc2ccc(Br)cc12	-2.4	i	4.9	i	i	i	.	.
CC(C)c1ccc(C(C)NC(=O)C2CCCC2)cc1 (centres undefined)	1.3	i	5.3	-5.3*	i	i	66.3%*	i
CCOc1ccc(OCCCC(=O)N2CCN(S(=O)(=O)c3ccccc3C#N)CC2)cc1	-0.3	.	-3.2	.	i	.	.	.
COc1ccc(S(=O)(=O)N2CCN(CCc3ccccc3)CC2)c(OC)c1	3.2	i	-2.2	-5.46*	i	i	48.4%*	i
CC(C)c1ccc(S(=O)(=O)N2CCC(C(=O)NCC3(N(C)C)CCCCC3)CC2)cc1	2.2	i	-0.7	-6.05*	i	i	21.9%*	i
CC(C)Sc1sc(C(=O)O)c(-c2ccc(Cl)cc2)c1C#N	4.1	i	5.6	-5.65*	i	i	61.4%*	i

Screening results as filed in PubChem.
